The results in this text go back to the supplement of paper PMC8728848.

About 410 targets per protein were measured; listed, in parts, are those with the strongest signals and a random draw of the rest.

Holding throughout (experiment): glycan array binding signal (z-score within array); higher = stronger binding
The test system of test [1] is Gal(a1-3)Gal(b1-4)GlcNAc(b1-3)GalNAc. Particulars: glycan notation: IUPAC condensed, linker removed. The essentials:
(§1)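 From the Consortium for Functional Glycomics database, 3228 arrays were curated, keeping only those whose protein sequence was available. Binding is given as a within-array Z-score averaged across arrays sharing a protein sequence and across linkers. Negative Z-scores can be read as non-binding.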

A further test deals with Gal(a1-3)Gal(b1-4)GlcNAc. Particulars: glycan notation: IUPAC condensed, linker removed. The procedure, abridged: as §1
The test system of the next test is Gal(a1-3)Gal. Particulars: glycan notation: IUPAC condensed, linker removed. The essentials: as §1
In test [2] the test system is Gal(a1-3)Gal(b1-4)[Fuc(a1-3)]GlcNAc(b1-2)Man(a1-3)[Gal(a1-3)Gal(b1-4)[Fuc(a1-3)]GlcNAc(b1-2)Man(a1-6)]Man(b1-4)GlcNAc(b1-4)GlcNAc. As to conditions: glycan notation: IUPAC condensed, linker removed; mutation: R125K. The essentials: as §1
Test [3] relates to Gal(a1-3)Gal(b1-4)[Fuc(a1-3)]GlcNAc. Particulars: glycan notation: IUPAC condensed, linker removed; mutation: R125K. The procedure, abridged:
as §1

The subject of test [4] is Gal(a1-3)[Gal(a1-4)]Gal(b1-4)GlcNAc. Particulars: glycan notation: IUPAC condensed, linker removed. The procedure, abridged:
as §1

The subject of a further test is Gal(a1-3)GalNAc. As to conditions: glycan notation: IUPAC condensed, linker removed. The procedure, abridged:
as §1

For another test, the system named is Gal(a1-4)Gal(b1-4)Gal. Particulars: glycan notation: IUPAC condensed, linker removed. The essentials: as §1
The subject of test [5] is Gal(a1-4)Gal(b1-4)GlcNAc(b1-3)Gal(b1-4)Glc. As to conditions: glycan notation: IUPAC condensed, linker removed. The procedure, abridged: as §1

PILRb (Mus musculus), Q2YSF2, sequence (Q2YSF2 entry or part of it): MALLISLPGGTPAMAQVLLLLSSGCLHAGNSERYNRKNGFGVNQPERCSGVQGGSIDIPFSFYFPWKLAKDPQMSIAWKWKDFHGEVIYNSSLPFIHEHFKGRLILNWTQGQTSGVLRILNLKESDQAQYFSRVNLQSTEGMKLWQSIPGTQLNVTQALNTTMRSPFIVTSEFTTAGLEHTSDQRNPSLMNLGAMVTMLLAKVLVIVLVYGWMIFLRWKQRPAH
CHT (Homo sapiens), sequence (chain, as listed by the source): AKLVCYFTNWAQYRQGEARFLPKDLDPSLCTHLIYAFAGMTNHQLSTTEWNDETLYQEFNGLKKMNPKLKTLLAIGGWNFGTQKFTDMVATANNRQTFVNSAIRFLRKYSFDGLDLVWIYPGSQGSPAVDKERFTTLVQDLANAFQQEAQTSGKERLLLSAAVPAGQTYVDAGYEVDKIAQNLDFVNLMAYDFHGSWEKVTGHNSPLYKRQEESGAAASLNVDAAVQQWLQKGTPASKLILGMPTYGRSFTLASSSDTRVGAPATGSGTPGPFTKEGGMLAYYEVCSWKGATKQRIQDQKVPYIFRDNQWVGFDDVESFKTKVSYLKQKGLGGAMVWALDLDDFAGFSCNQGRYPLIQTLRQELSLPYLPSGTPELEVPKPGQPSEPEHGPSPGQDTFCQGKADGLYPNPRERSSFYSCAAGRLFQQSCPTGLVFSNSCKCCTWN
Aggrecan (Rattus norvegicus), NP_071526, sequence (chain, as listed by the source): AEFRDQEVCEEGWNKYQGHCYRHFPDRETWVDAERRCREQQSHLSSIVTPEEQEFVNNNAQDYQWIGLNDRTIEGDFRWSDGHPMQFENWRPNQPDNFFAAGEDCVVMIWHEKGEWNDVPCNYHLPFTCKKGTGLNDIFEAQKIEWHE
wLAT-1A (Homo sapiens), Q01650, sequence (Q01650 whole entry): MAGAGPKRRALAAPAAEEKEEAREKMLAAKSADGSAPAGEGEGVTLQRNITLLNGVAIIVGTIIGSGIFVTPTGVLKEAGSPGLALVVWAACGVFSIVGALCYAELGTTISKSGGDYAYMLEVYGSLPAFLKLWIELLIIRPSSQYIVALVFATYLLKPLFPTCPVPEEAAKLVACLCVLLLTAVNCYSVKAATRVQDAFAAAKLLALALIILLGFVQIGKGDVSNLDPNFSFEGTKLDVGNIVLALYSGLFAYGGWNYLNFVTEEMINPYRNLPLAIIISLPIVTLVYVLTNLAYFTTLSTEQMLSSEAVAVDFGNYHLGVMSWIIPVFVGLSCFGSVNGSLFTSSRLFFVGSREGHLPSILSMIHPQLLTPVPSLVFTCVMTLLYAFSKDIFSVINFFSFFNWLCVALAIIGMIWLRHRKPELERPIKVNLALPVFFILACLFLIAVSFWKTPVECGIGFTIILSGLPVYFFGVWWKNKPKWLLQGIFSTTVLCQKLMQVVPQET
C3b (Homo sapiens), P01024, sequence (P01024 23-667): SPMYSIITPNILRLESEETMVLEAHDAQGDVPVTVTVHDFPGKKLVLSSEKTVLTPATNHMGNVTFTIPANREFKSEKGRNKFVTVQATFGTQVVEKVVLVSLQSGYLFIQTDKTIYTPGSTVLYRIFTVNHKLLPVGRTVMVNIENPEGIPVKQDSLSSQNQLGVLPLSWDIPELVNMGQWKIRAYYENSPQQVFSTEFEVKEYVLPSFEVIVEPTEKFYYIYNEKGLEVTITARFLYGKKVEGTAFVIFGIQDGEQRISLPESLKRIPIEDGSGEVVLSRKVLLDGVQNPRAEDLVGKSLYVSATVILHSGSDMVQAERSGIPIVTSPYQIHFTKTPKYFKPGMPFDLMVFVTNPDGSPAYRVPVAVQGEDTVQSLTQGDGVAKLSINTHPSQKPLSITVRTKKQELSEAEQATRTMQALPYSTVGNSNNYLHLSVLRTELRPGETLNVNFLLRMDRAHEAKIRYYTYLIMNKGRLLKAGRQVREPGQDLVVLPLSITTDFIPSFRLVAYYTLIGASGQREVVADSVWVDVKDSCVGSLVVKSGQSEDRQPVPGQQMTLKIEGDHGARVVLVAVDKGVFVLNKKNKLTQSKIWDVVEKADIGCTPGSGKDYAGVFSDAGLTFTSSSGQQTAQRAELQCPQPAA
6RG (Lolium perenne), sequence (chain, as listed by the source): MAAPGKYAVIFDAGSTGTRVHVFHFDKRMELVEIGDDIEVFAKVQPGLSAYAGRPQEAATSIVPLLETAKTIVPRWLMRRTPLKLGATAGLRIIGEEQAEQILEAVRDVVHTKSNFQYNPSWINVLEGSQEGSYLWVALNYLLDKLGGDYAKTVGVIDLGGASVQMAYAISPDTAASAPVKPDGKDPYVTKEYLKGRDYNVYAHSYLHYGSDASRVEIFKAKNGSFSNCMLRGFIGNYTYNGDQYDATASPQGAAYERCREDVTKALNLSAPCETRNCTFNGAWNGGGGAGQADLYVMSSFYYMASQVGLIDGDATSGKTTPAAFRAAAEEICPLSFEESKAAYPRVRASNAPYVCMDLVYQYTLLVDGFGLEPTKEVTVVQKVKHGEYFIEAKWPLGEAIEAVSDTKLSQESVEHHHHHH

As to PILRb (Mus musculus), Q2YSF2, the “glycan array binding signal (z-score)” value was -0.089 in test [1], -0.363 in the test on Gal(a1-3)Gal(b1-4)GlcNAc and 2.68 in the test on Gal(a1-3)Gal.
Regarding Siglec-8 (Homo sapiens), Q9NYZ4, the “glycan array binding signal (z-score)” value in test [2] was 1.51; in [3] it was -0.444; in [4], -0.14.
Turning to wLAT-1A (Homo sapiens), Q01650, the “glycan array binding signal (z-score)” value in the test with Gal(a1-3)GalNAc stood at 0.501.
In the case of C3b (Homo sapiens), P01024, in the test on Gal(a1-3)Gal, the “glycan array binding signal (z-score)” value was 2.77.
Consider CHT (Homo sapiens), for which the “glycan array binding signal (z-score)” value in [4] (mutation: D138V, E140I) is -0.162; in the test on Gal(a1-4)Gal(b1-4)Gal (mutation: D138V, E140I), -0.141.
For the substance 6RG (Lolium perenne), the “glycan array binding signal (z-score)” value with Gal(a1-4)Gal(b1-4)Gal stood at 6.25.
As to Aggrecan (Rattus norvegicus), NP_071526, the “glycan array binding signal (z-score)” value in test [5] is -0.204.
